Potency and activity change, negative = inhibition data for 71 compounds are collected here from PubChem BioAssay AID504832 (National Center for Advancing Translational Sciences (NCATS), 2011).

Hit rate of the full screen: of about 310,000 compounds, about 18,000 (5.8%) were called active. Inconclusive results (about 22%) are left out. Shown is part of a subset that was picked to be rich in actives. A call without a number means that no potency is given here. Values without a mark were called inactive. The call rests on the fitted dose curve; in most records, active means well fitted inhibition curve with a large enough effect; inconclusive means small, poorly fitted or top-dose-only effect, or another doubt; inactive means no such curve, though single readings can be large or run the other way.
Potency means the concentration at half of the fitted maximal effect.

The nature of the assay: Primary qHTS for delayed death inhibitors of the malarial parasite plastid, 48 hour incubation. The settings on record: P. falciparum luciferase growth in erythrocytes; series mostly up to 28.7 µM. Summed up: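 First compound was added to culture medium, then infected red cells at 0.1% parasitemia and 2% hematocrit (final). After incubation at 37 C under 5% CO2, luciferase detection reagent was dispensed and light output recorded.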
On to `COc1cccc(CNS(=O)(=O)c2ccc3c(c2)CC(C)N3C(C)=O)c1` (stereo unspecified), for which the Potency result is “inactive”.
Same read-out and setting: for `Cc1ccc2nc(Nc3ccccc3O)nc(-c3ccccc3)c2c1` the value was 13.1 µM (active); for `Cc1cc2c(=O)n(CC(=O)NCC(=O)Nc3ccc(C(C)C)cc3)cnc2s1`, “inactive”; for `Cc1c(C(=O)NCCN(C)C)oc2ccc(S(=O)(=O)N3CCCC3)cc12`, “inactive”.
For the compound `Cc1ccc(S(=O)(=O)N(C)CC(=O)OCC(=O)Nc2ccccc2)cc1`, the Potency result was “inactive”.
Turning to `O=C(c1ccccc1)c1ccc(OCC(O)CN2CCCC2)cc1` (stereo unspecified), the Potency entry is “inactive”.
Same read-out and setting: for `Cc1[nH]c2c(C(=O)N3CCCC(CCC(=O)NCc4ccccc4F)C3)cccc2c1C` (stereo unspecified) the value was 11.7 µM (active); for `Cc1cc(C)cc(C(=O)NCCN2CCOCC2)c1`, “inactive”.
Take `COc1ccc(N2CCN(S(=O)(=O)c3ccc4c(c3)NC(=O)C(C)C(=O)N4)CC2)cc1` (stereo unspecified): the Potency entry is “inactive”.
On to `O=C(c1cc(-c2ccc(Cl)cc2)on1)N1CCN(c2ccccc2)CC1`, for which the Potency result is “inactive”.
As for `Cc1n[nH]c(=O)c2c(NC(=O)COC(=O)c3ncc(Cl)c(Cl)c3Cl)oc(C)c12`, the Potency result is “inactive”.
`CCOC(=O)C1CCN(Cc2nnc(-c3cccc(Br)c3)o2)CC1`: the Potency result was “inactive”.
Same read-out and setting: the value for `Cc1cnc(C)c(N2CCN(C(=O)C3CCC(=O)N(CCc4cccc(F)c4)C3)CC2)n1` (stereo unspecified) was “inactive”; that for `COCCNc1cc(NCCOC)c([N+](=O)[O-])cc1[N+](=O)[O-]` was “inactive”.
Regarding `C[N+](C)(CCCCCC[N+](C)(C)CCCN1C(=O)c2cccc3cccc(c23)C1=O)CCCN1C(=O)c2cccc3cccc(c23)C1=O`, the Potency is 0.329 µM (active).
Regarding `C/C(=N\NC(=O)c1cccc([N+](=O)[O-])c1)c1cccnc1`, the Potency result was “inactive”.
Take `Cc1ccc(S(=O)(=O)N2CC(C)N(S(C)(=O)=O)C2)cc1` (stereo unspecified): the Potency result was “inactive”.
The same measure, in the same setting: the value for `COc1ccc(C2CC(c3ccccc3)=NN2C(=O)c2ccc(Cl)c([N+](=O)[O-])c2)cc1` (stereo unspecified) was “inactive”; that for `Cc1ccc(-n2c(SCC(=O)N/N=C/C=C/c3ccccc3[N+](=O)[O-])nc3ccccc3c2=O)cc1` was 13.1 µM (active).
Regarding `CCCCn1c(N)c(N(CCOC)C(=O)c2sc3ccccc3c2Cl)c(=O)[nH]c1=O`, the Potency result was “inactive”.
Turning to `COc1ccc(NC(=O)CN(C)C(=O)c2ccc(NC3CC3)c([N+](=O)[O-])c2)cc1`, the Potency result is “inactive”.
For the compound `Nc1ccccc1SCc1cc([N+](=O)[O-])cc2c1OCOC2`, the Potency entry is “inactive”.
As to `CCCCN(C(=O)c1nn(C)c(=O)c2ccccc12)c1c(N)n(CCC)c(=O)[nH]c1=O`, the Potency result was “inactive”.
As to `COc1ccccc1C(c1nnnn1C(C)(C)C)N1CCN(Cc2ccccc2)CC1` (stereo unspecified), the Potency was 13.1 µM (active).
As to `CCCCc1nc2cc(C(=O)NCCc3cnn(C)c3)ccc2o1`, the Potency entry was “inactive”.
For `CCCCC(CC)CNCc1cccn1CCN1CCOCC1` (stereo unspecified), the Potency is 11.7 µM (active).
In the case of `O=C(O)Cc1sc(-c2ccccc2)nc1-c1cccs1`, the Potency entry was “inactive”.
On the same count and under the same terms, for `CC1(C)CC(=O)C(C2=NC(C)(C)Cc3ccccc32)=C(O)C1` the value was “inactive”; for `CC(=O)Nc1ccc(NC(=O)CCN2C(=O)C3CC=CCC3C2=O)cc1` (stereo unspecified), “inactive”.
As to `Cc1nc(-c2ccc(F)cc2)c(CC(=O)N2CCN(S(=O)(=O)c3ccc(F)cc3)CC2)s1`, the Potency entry is “inactive”.
For the compound `COc1cccc(C(=O)Nc2c3c(nn2-c2cccc(C)c2C)CS(=O)(=O)C3)c1OC`, the Potency is 10.4 µM (active).
For `CCS(=O)(=O)N1CCCC(C(=O)NCc2ccc(C)cc2)C1` (stereo unspecified), the Potency result was “inactive”.
`CN1c2ccc([N+](=O)[O-])cc2C(C)(C)C12C=Cc1cc(C(=O)O)ccc1O2` (stereo unspecified): the activity change, negative = inhibition is 16.2% [at 0.00184 µM].
Regarding `Nc1cc(N)nc(SCc2ccc(Cl)cc2)n1`, the Potency result was “inactive”.
In the case of `CCn1c(SCC(=O)N/N=C/C=C/c2ccccc2[N+](=O)[O-])nnc1-c1ccccc1`, the Potency result was “inactive”.
Consider `O=C(COc1coc(CN2CCN(c3ccccc3)CC2)cc1=O)Nc1ccccc1F`, for which the Potency result is “inactive”.
Still for that read-out and setting: for `NS(=O)(=O)c1ccc2nc(NC(=O)CS(=O)(=O)c3ccc(F)cc3)sc2c1` the value was “inactive”; for `CC1CCN(C(=O)c2ccc3c(=O)n4c(nc3c2)CCCCC4)CC1`, “inactive”; for `COc1ccccc1C(=O)NC(=O)COC(=O)C1CC1`, “inactive”.
`CC1(C)C(C=C(Cl)Cl)C1C(=O)NC(O)C(=O)c1ccccc1` (stereo unspecified): the Potency result is “inactive”.
Regarding `CC(C)C(c1nnnn1C1CCCCC1)N1CCN(C(=O)c2ccco2)CC1` (stereo unspecified), the Potency result is “inactive”.
Same read-out and setting: for `O=C(COC(=O)c1cccs1)NCc1cccs1` the value was “inactive”; for `O=C(Nc1cccc(S(=O)(=O)N2CCCCC2)c1)c1ccc2c(c1)OCO2`, “inactive”; for `O=C(Nc1ccc2cn[nH]c2c1)c1ccc(S(=O)(=O)N2CCOCC2)cc1`, “inactive”.
`c1ccc(-n2ncc3c(N4CCCC4)ncnc32)cc1`: the Potency entry is “inactive”.
Same read-out and setting: the value for `CCS(=O)(=O)Nc1cccc(-c2cc(-c3ccccc3)c3cc(C)ccc3n2)c1` was “inactive”.
Same read-out and setting: the value for `CC(=O)Nc1ccc(Nc2cc(C)nc(Nc3ccc(NC(C)=O)cc3)n2)cc1` was 1.65 µM (active).
As for `Cc1c(C)c2cc3c4c(oc3c(C)c2oc1=O)CCCC4`, the Potency result is “inactive”.
Still for that read-out and setting: for `Cc1ccc(S(=O)(=O)N(CCCN(C)C)Cc2ccc3c(c2)OCO3)cc1` the value was “inactive”; for `O=C(Nc1ccc(N2C(=O)c3cccc4cccc(c34)C2=O)cc1)c1ccc(N2CCCCC2)c([N+](=O)[O-])c1`, “inactive”.
`CCOC(=O)N1CCC(NC(=O)CCc2ccccc2)CC1`: the Potency result is “inactive”.
On the same count and under the same terms, for `COc1ccc(CCNC(=O)C2CCCN(S(=O)(=O)c3ccc(OC)cc3)C2)cc1` (stereo unspecified) the value was 9.28 µM (active); for `Cn1c(=O)c2c(ncn2CCc2ccccc2)n(C)c1=O`, “inactive”.
The same measure, in the same setting: for `CC(C)CC(=O)c1c[nH]c(C(=O)NCc2ccccc2)c1` the value was “inactive”; for `COc1ccc(/C=C2\SC(=O)N(CCC(=O)NCCCn3ccnc3)C2=O)cc1`, “inactive”; for `O=C(NCc1ccco1)/C(=C/c1cccc([N+](=O)[O-])c1)NC(=O)c1ccco1`, “inactive”.
Regarding `CCOC(=O)N1CCN(C(=O)c2cn(C)c3ccc(S(=O)(=O)N(CC)CC)cc3c2=O)CC1`, the Potency entry is “inactive”.
Still for that read-out and setting: for `O=C(Nn1cnnc1)c1cc(Cl)ccc1Cl` the value was “inactive”; for `Cc1ccc(-c2nn(-c3ccc(F)cc3)cc2C(=O)NCC(c2cccs2)N2CCOCC2)cc1` (stereo unspecified), 10.4 µM (active); for `Cc1cccc(C(C)C)c1NC(=O)COC(=O)C1CC(=O)N(Cc2ccccc2)C1` (stereo unspecified), “inactive”.
Consider `COc1ccc2cc(S(=O)(=O)Nc3ccccn3)ccc2c1`, for which the Potency entry is “inactive”.
The same measure, in the same setting: for `Cc1cc(C)n(-c2nnc(N3CCN(c4ccccc4)CC3)nn2)n1` the value was 0.329 µM (active).
Take `CCn1c(=O)c(C(=O)NCc2ccc3c(c2)OCO3)c(O)c2ccccc21`: the Potency result was “inactive”.
On the same count and under the same terms, the value for `N#Cc1ccc(CN2CCN(CC(=O)Nc3ccccc3C(=O)NC3CC3)CC2)cc1` was “inactive”; that for `Cc1cc(Cl)c2oc(C(=O)N(C)C(C)c3ccccn3)c(C)c2c1` (stereo unspecified) was “inactive”.
Still for that read-out and setting: the value for `COC(=O)C1=CO[C@@H](O[C@@H]2O[C@H](CO)[C@@H](O)[C@H](O)[C@H]2O)C2C1C[C@H](O)[C@@H]2C` (stereo partly specified) was “inactive”.
For `Cc1cccc(-n2c(C)cc(/C=N\NC(=O)c3cccs3)c2C)c1`, the Potency is 5.22 µM (active).
For the compound `CSc1ccccc1NC(=O)C(C)N1C(=O)c2ccccc2S1(=O)=O` (stereo unspecified), the Potency entry was “inactive”.
On the same count and under the same terms, the value for `CCOc1cc(/C=N/NC(=O)CN2CCCCC2)ccc1O` was “inactive”.
Still for that read-out and setting: the value for `COc1cc(OC)c2ccc(=O)oc2c1C(CCN1CCN(c2ccccc2)CC1)c1ccc2c(c1)OCO2` (stereo unspecified) was 11.7 µM (active).
In the case of `COCCN1C(=O)C(=O)/C(=C(/O)c2ccc(S(=O)(=O)N3CCOCC3)cc2)C1c1ccc(O)c(OC)c1` (stereo unspecified), the Potency entry was “inactive”.
